Assay results as given in PubChem BioAssay (NCATS).
“And” between values parts separate entries of the source, which are not always exact repeats. Equal entries are not always repeated. Records with an inconclusive call do not appear. The source made the active and inactive calls. Unless noted, the call rests on the fitted dose curve; in most records, active means well fitted curve in the direction sought with a large enough effect; inconclusive means small, poorly fitted or top-dose-only effect, or another doubt; inactive means no such curve, though single readings can be large; an effect the other way counts as inactive or inconclusive.

How the values were obtained:
[1] = target: Protein phosphatase 1D (Homo sapiens) (UniProt O15297); experiment: Rhodamine-PBP qHTS Assay for Modulators of WT P53-Induced Phosphatase 1 (WIP1) (AID 1347425); further: % of control where 0% means no effect
Outline: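 WIP1 (5 nM final) was preincubated with compound for 1 hour at room temperature. It then dephosphorylated 10 uM VEPPL-pS-QETFS peptide in Tris-HCl pH 7.5 with 30 mM MgCl2. Released Pi was detected by 10 uM Rh-PBP fluorescence (ex 525/em 598 nm) read at 1-min intervals for 11 min, as delta f1 - f0.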

[2] = Primary qHTS for inhibitors of La Crosse Virus (LACV) - induced cell death in SH-SY5Y cells (AID 1508616);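 further: top concentration of the series differs between compounds; 0% = infected DMSO wells and 100% = uninfected DMSO wells; higher means more rescue of cells from virus-induced death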
Outline: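 SH-SY5Y, 6000 cells/well; cpd via pin tool in DMSO; LACV 0.01 MOI; 6 d 37C 5% CO2; ATPLite, 5 min RT; luminescence normalized to ±virus DMSO controls.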

[3] = target: Calcium and integrin-binding protein 1 (Homo sapiens) (UniProt Q99828); experiment: Primary qHTS for Identification of Calcium Integrin Binding Protein 1 (CIB1) Competitor (AID 1508620);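 further: GST tagged CIB1 binding a fluorescein labelled alphaIIb integrin peptide tracer; top concentration of the series differs between compounds; on the % scale 0 is the no-effect control and ±100 the full control effect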
Outline: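 CIB1-GST (1 uM final) and compound incubated 15 min at room temperature before adding FITC-alphaIIb peptide tracer (100 nM final). Competition for binding read by fluorescence polarization (ex 480, em 540) after another 15 min at room temperature.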

[4] = Primary qHTS for small molecule stabilizers of the endoplasmic reticulum resident proteome: Secreted ER Calcium Modulated Protein (SERCaMP) assay (AID 1508630); further: potency means the concentration at half of the fitted maximal effect
Outline: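 The SH-SY5Y reporter protocol was run at 3 concentrations up to 38.3 uM (primary) or 11 concentrations (follow-up): 16 h compound, 100 nM thapsigargin for 4 h, then extracellular luciferase luminescence.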

[5] = A High-Content qHTS Against Drug Library for the Identification of Small Molecules that Inhibit DYT1 Early Onset Primary Dystonia-Associated Cell Pathology (AID 1645839; calls by dose curve; further: series mostly up to about 46 µM)
Outline: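 High-content imaging quantified EGFP-TorsinA mislocalization in HEK293-derived cells inducibly expressing DYT1 mutant torsinA, after 48 h exposure to compound given together with tetracycline induction. Cell count served as a toxicity channel alongside %pathology.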

[6] = target: Cytochrome P450 2D6 (Homo sapiens) (UniProt P10635); experiment: Cytochrome P450 family 2 subfamily D member 6 (CYP2D6) small molecule antagonists: luciferase biochemical (cell-free) qHTS assay (AID 1645840; active means well fitted curve in the direction sought with a large enough effect in the repeat runs; an effect the other way counts as inactive or inconclusive; further: nearly all actives have a fitted effect of over 55% in size; further: potency means the concentration at half of the fitted maximal effect)
Outline: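 P450-Glo CYP2D6 system: proluciferin substrate converted by enzyme to luciferin, read by luminescence proportional to activity. Enzyme-substrate mix with compound 10 min at room temperature, then NADPH regeneration 1 h before detection reagent.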

[7] = target: Cytochrome P450 2C9 (Homo sapiens) (UniProt P11712); experiment: Cytochrome P450 family 2 subfamily C member 9 (CYP2C9) small molecule antagonists: luciferase biochemical (cell-free) qHTS assay (AID 1645842; active means well fitted curve in the direction sought with a large enough effect in the repeat runs; an effect the other way counts as inactive or inconclusive; further: nearly all actives have a fitted effect of over 55% in size; further: potency means the concentration at half of the fitted maximal effect)
Outline: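 P450-Glo CYP2C9 system: proluciferin substrate with enzyme in mix containing 0.4% BSA, 10 min at room temperature, then NADPH regeneration solution added and incubated 1 h at 37C. Detection reagent stopped reaction; luminescence read after 20 min as RLU.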

[8] = Primary qHTS for inhibitors of nuclear receptor binding SET domain protein 2 (NSD2) in an isogenic RCH-ACV NSD2 p.E1099K mutant (9B) (AID 1645876); further: nearly all actives have a fitted effect of over 70% in size; further: potency means the concentration at half of the fitted maximal effect
[9] = Primary qHTS for inhibitors of nuclear receptor binding SET domain protein 2 (NSD2) in an RCH-ACV wild type WT cells (2C) (AID 1645877); further: nearly all actives have a fitted effect of over 70% in size; further: potency means the concentration at half of the fitted maximal effect
[10] = Counterscreen qHTS for small molecule stabilizers of the endoplasmic reticulum resident proteome: GLuc-NoTag assay (AID 1508627);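 further: series mostly up to about 76 µM; 0% = thapsigargin alone and -100% = DMSO vehicle control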
Outline: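 Counterscreen line: SH-SY5Y-GLuc-NoTag cells, treated with compound 19 hr before a 4 hr, 100 nM thapsigargin calcium depletion. Secreted Gaussia luciferase in the medium was measured by luminescence after coelenterazine was added (0.07x final), with cells unlysed.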

[11] = Confirmatory qHTS for small molecule stabilizers of the endoplasmic reticulum resident proteome: Secreted ER Calcium Modulated Protein (SERCaMP) assay (AID 1508628); further: nearly all actives have a fitted effect of over 40% in size; further: potency means the concentration at half of the fitted maximal effect
Outline: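 Reporter secretion upon ER calcium depletion (100 nM thapsigargin, 4 h, 37C) is measured as medium luminescence with coelenterazine, after 16 h compound pretreatment of SH-SY5Y-GLuc-SERCaMP cells; primary at three concentrations up to 38.3 uM, follow-up at 11 (up to 76.6 uM).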

[12] = Cell Viability qHTS for small molecule stabilizers of the endoplasmic reticulum resident proteome (AID 1508629); conditions: cell viability counter-screen, 100 nM thapsigargin for final 4 h;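 further: human SH-SY5Y neuroblastoma cells carrying the GLuc-SERCaMP reporter; compound exposure about 46 h in total before the viability read; on the % scale 0 is the no-effect control and ±100 the full control effect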
[13] = target: Calcium and integrin-binding protein 1 (Homo sapiens) (UniProt Q99828); experiment: Validation qHTS for Identification of Calcium Integrin Binding protein 1 (CIB1) Competitor (AID 1508618); further: on the % scale 0 is the no-effect control and ±100 the full control effect
Outline: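 Fluorescence polarization with 1 uM CIB1-GST and 100 nM FITC-alphaIIb peptide in HEPES pH 7.4, NaCl, 5 mM CaCl2, Tween20. Compounds at up to 114 uM final, preincubated with protein 15 min; read after 15 min more at RT.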

Papain (Carica papaya) = Papain (Carica papaya) (UniProt P00784); experiment: Primary qHTS assay for inhibitors of the protease papain (AID 1645873);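 further: papain turnover of Z-FR-AMC read as the AMC fluorescence gain over 10 min; series mostly up to about 50 µM; on the % scale 0 is the no-effect control and ±100 the full control effect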
[14] = target: Calcium and integrin-binding protein 1 (Homo sapiens) (UniProt Q99828); experiment: Confirmatory qHTS for Identification of Calcium Integrin Binding Protein 1 (CIB1) Competitor (AID 1508617); further: on the % scale 0 is the no-effect control and ±100 the full control effect; nearly all actives have a fitted effect of over 65% in size
Outline: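 FP competition: CIB1-GST (1 uM final) in 5 mM HEPES pH 7.4, 125 mM NaCl, 5 mM CaCl2, 0.01% Tween20 preincubated 15 min RT with compounds (up to 114 uM), then FITC-alphaIIb peptide (100 nM), 15 min RT; Ex 480/Em 540.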

Chain of Calcium and integrin-binding protein 1 (Homo sapiens) (Q99828 whole entry, looked up): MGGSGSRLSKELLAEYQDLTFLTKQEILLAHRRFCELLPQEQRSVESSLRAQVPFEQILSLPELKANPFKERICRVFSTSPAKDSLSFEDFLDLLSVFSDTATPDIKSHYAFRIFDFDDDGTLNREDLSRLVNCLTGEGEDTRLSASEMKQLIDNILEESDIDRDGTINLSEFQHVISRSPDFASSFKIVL
Chain of Protein phosphatase 1D (Homo sapiens) (O15297 whole entry, looked up): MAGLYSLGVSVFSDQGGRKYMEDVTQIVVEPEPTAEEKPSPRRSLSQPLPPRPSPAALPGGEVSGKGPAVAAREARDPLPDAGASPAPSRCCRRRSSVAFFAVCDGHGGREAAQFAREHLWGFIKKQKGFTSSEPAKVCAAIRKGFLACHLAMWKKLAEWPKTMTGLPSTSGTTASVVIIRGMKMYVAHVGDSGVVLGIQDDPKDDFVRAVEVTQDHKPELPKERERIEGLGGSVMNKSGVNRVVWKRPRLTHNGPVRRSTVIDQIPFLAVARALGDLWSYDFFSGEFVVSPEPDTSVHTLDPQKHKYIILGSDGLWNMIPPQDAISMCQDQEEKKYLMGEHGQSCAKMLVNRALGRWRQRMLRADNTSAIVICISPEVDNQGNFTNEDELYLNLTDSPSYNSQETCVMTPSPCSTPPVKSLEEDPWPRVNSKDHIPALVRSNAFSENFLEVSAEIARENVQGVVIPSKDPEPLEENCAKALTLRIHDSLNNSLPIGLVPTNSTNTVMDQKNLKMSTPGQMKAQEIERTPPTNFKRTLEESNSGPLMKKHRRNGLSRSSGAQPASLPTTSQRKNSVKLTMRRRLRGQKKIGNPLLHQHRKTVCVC
Chain of Cytochrome P450 2D6 (Homo sapiens) (P10635 whole entry, looked up): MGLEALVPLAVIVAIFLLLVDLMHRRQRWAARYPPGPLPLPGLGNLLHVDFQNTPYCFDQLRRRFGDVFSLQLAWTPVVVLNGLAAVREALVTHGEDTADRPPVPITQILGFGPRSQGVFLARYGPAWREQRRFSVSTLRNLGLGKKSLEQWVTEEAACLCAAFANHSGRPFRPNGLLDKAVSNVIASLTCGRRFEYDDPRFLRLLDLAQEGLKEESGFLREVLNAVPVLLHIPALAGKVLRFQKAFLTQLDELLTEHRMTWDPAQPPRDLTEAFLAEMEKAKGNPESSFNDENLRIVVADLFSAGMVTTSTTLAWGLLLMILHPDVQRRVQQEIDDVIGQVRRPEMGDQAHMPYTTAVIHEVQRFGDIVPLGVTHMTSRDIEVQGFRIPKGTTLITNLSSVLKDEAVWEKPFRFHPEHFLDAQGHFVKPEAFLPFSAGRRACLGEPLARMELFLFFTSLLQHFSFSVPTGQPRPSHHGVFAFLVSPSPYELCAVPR
Chain of Cytochrome P450 2C9 (Homo sapiens) (P11712 whole entry, looked up): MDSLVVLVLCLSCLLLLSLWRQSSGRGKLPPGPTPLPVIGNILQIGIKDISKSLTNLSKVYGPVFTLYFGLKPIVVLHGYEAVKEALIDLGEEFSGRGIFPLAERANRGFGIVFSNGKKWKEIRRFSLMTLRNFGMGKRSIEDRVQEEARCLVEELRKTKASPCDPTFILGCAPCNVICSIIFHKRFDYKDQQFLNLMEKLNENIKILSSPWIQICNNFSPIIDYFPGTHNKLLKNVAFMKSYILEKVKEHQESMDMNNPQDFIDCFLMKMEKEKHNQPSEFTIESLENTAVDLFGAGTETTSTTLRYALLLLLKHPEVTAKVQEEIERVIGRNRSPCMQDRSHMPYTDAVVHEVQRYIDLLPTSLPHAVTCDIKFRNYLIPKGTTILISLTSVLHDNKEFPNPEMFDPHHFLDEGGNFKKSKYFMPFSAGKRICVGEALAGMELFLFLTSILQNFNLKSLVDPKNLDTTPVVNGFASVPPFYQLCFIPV
Chain of Papain (Carica papaya) (P00784 whole entry, looked up): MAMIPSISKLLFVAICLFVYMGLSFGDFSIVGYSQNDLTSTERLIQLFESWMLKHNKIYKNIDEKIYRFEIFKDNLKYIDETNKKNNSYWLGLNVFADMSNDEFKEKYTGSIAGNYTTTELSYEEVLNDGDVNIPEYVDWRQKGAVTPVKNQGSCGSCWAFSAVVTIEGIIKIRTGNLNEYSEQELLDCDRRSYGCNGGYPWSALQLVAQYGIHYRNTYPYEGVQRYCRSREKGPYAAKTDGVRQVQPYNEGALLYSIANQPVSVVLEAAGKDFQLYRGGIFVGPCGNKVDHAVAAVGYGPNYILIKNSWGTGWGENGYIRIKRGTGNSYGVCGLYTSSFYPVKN

Nc1[nH]c(=O)ncc1F
inactive: outcome [1] | Potency [2] | outcome [3] | Potency [4] | Potency [5] | Potency [6] | Potency [7] | Potency [8] | Potency [9]

COc1c(N2CCNC(C)C2)c(F)cc2c(=O)c(C(=O)O)cn(C3CC3)c12 (stereo unspecified)
inactive: outcome [1] | Potency [2] | outcome [3] | outcome [10] | max response [12] -1.18% and 19.6% | Potency [5] | Potency [6] | Potency [7] | Potency [8] | Potency [9]
active: Potency [11] 14.1 µM | Potency [4] 20 µM

CNS(=O)(=O)CCc1ccc2[nH]cc(C3CCN(C)CC3)c2c1
inactive: outcome [1] | Potency [2] | outcome [13] | outcome [3] | Potency [4] | Potency [5] | Potency [7] | Potency (Papain (Carica papaya)) | Potency [8] | Potency [9]

Cc1ncc([N+](=O)[O-])n1CCO
inactive: outcome [1] | Potency [2] | outcome [3] | Potency [4] | Potency [5] | Potency [6] | Potency [7] | Potency [8] | Potency [9]

CCOC(=O)c1ccc(OC(=O)CCCCCN=C(N)N)cc1
active: Potency [6] 0.0977 µM | Potency [9] 23.5 µM
inactive: outcome [1] | Potency [2] | outcome [3] | Potency [4] | Potency [5] | Potency [7] | Potency [8]

CO[C@@]12[C@H](COC(N)=O)C3=C(C(=O)C(C)=C(N)C3=O)N1C[C@@H]1N[C@@H]12
active: Potency [6] 12.3 µM
inactive: outcome [1] | Potency [2] | outcome [14] | outcome [3] | Potency [7] | Potency [8] | Potency [9]

CCC(C)(C)c1ccc(CC(C)CN2C[C@@H](C)O[C@@H](C)C2)cc1 (stereo partly specified)
active: Potency [6] 4.9 µM
inactive: outcome [1] | Potency [2] | outcome [3] | Potency [4] | Potency [5] | Potency [8]

O=c1cc(O)c(Cl)c[nH]1
inactive: outcome [1] | Potency [2] | outcome [3] | Potency [4] | Potency [5] | Potency [6] | Potency [7] | Potency [8] | Potency [9]

COc1ccccc1OCC(O)COC(N)=O (stereo unspecified)
inactive: outcome [1] | Potency [2] | outcome [3] | Potency [4] | Potency [5] | Potency [6] | Potency [7] | Potency [8] | Potency [9]

COc1nc(N)nc2c1ncn2[C@@H]1O[C@H](CO)[C@@H](O)[C@@H]1O
active: Potency [8] 5.31 µM | Potency [9] 6.68 µM
inactive: outcome [1] | Potency [2] | outcome [3] | Potency [4] | Potency [5] | Potency [6] | Potency [7]

COc1cnc(NS(=O)(=O)c2ccc(N)cc2)nc1
inactive: outcome [1] | Potency [2] | outcome [3] | Potency [4] | Potency [5] | Potency [6] | Potency [7] | Potency [8] | Potency [9]

CCn1cc(C(=O)O)c(=O)c2cc(F)c(N3CCNCC3)nc21
inactive: outcome [1] | Potency [2] | outcome [3] | outcome [10] | Potency [11] | max response [12] 28.2% | Potency [4] | Potency [5] | Potency [6] | Potency [7] | Potency [8] | Potency [9]

CC(N)C12CC3CC(CC(C3)C1)C2 (stereo unspecified)
inactive: outcome [1] | Potency [2] | outcome [3] | Potency [4] | Potency [5] | Potency [6] | Potency [7] | Potency [8] | Potency [9]

CN1CCCC(n2nc(Cc3ccc(Cl)cc3)c3ccccc3c2=O)CC1 (stereo unspecified)
inactive: outcome [1] | Potency [2] | outcome [3] | outcome [10] | Potency [4] | Potency [7]
active: Potency [11] 20 µM | Potency [6] 0.617 µM

COc1cc(NCc2ccc3nc(N)nc(N)c3c2C)cc(OC)c1OC
inactive: outcome [1] | Potency [2] | outcome [3] | Potency [4] | Potency [5]
active: Potency [6] 6.92 µM | Potency [7] 12.3 µM | Potency [8] 13.3 nM and 1.05 µM | Potency [9] 15 nM and 1.18 µM

CO[C@@H]1[C@@H](OC(N)=O)[C@@H](O)[C@H](Oc2ccc3c(O)c(NC(=O)c4ccc(O)c(CC=C(C)C)c4)c(=O)oc3c2C)OC1(C)C
active: Potency [11] 35.5 µM | Potency [7] 3.09 µM
inactive: outcome [1] | Potency [2] | outcome [3] | max response [12] 49.1% | Potency [5] | Potency [6] | Potency [8] | Potency [9]

CCCCCCNC(=O)n1cc(F)c(=O)[nH]c1=O
active: Potency [6] 15.5 µM | Potency [8] 8.41 µM and 10.5 µM | Potency [9] 7.5 µM and 8.33 µM
inactive: outcome [1] | Potency [2] | outcome [3] | Potency [4] | Potency [5]

Cc1onc(-c2ccccc2Cl)c1C(=O)N[C@@H]1C(=O)N2[C@@H]1SC(C)(C)[C@@H]2C(=O)O
inactive: outcome [1] | Potency [2] | outcome [3] | Potency [4] | Potency [5] | Potency [8] | Potency [9]

O=S(=O)(c1cccc2cnccc12)N1CCCNCC1
inactive: outcome [1] | Potency [2] | outcome [3] | Potency [5] | Potency [7] | Potency [8]

C1CCC(C(CC2CCCCN2)C2CCCCC2)CC1 (stereo unspecified)
active: Potency [6] 0.138 µM | Potency [8] 7.42 µM | Potency [9] 8.33 µM
inactive: outcome [1] | Potency [2] | outcome [3] | Potency [4]
